# In all, about 1,500 compounds went through this assay and about 390 (26%) were called active. How the calls were made is not given here. Only a sample is shown. Measured potencies and affinities stand elsewhere.
# Molecular target: Histone-lysine N-methyltransferase NSD2 (Homo sapiens) (UniProt O96028)
# Assay: NSD2 methyltransferase inhibitors, dose response, biochemical, AlphaScreen, cherry-picked samples (AID 1053173)
# Details: NSD2 H4 peptide methylation, 120 min; series mostly up to 10 µM
# Chain of Histone-lysine N-methyltransferase NSD2 (Homo sapiens) (O96028 whole entry, looked up): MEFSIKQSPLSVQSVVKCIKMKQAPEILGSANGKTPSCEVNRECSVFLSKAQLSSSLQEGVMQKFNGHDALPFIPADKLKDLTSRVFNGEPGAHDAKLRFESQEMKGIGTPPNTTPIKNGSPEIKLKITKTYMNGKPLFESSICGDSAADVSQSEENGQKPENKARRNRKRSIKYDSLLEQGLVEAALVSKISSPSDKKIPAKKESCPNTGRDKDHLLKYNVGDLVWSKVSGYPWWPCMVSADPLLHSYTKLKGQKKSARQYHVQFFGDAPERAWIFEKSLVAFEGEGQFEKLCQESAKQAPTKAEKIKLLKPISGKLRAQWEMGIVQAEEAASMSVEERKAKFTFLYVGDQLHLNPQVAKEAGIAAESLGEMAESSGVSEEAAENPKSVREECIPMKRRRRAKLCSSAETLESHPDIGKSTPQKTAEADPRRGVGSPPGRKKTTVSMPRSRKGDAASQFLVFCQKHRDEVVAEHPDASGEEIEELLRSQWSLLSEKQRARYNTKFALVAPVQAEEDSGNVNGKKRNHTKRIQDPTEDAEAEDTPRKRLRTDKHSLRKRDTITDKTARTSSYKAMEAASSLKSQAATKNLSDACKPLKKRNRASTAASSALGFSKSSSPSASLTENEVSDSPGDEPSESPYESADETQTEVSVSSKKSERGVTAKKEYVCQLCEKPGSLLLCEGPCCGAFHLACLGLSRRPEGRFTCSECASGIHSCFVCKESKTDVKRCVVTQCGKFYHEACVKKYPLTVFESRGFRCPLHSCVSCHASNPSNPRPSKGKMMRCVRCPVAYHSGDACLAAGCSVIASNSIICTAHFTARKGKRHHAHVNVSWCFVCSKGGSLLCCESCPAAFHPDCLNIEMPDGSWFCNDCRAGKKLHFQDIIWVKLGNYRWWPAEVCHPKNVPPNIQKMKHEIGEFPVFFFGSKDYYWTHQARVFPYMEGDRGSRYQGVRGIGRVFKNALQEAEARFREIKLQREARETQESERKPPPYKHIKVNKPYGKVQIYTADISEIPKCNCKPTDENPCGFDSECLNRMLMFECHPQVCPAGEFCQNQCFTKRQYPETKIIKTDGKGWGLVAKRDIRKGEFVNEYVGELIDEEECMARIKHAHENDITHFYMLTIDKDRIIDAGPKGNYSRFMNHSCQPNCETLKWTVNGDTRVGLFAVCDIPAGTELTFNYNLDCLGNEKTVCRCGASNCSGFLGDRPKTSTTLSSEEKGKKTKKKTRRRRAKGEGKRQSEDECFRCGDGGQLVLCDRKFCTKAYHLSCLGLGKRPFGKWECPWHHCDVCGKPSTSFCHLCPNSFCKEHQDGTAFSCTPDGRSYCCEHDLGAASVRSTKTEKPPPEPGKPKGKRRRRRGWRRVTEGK
row,Structure (SMILES),outcome
1,CCOc1cc(/C=C/C(=O)OCC(=O)NCCN2C(=O)CSC2=O)ccc1OCC(C)C,inactive
2,Cc1cccc(-n2c3nc(=O)[nH]c(=O)c-3cc3cc([N+](=O)[O-])ccc32)c1,inactive
3,Cc1c(NC(=O)CN2C(=O)C(=O)c3ccccc32)c(=O)n(-c2ccccc2)n1C,inactive
4,Cc1c(N=NC2=C(O)CC(C)(C)CC2=O)c(=O)n(-c2ccccc2)n1C,inactive
5,C/C(=C\C(=O)c1cccnc1)Nc1ccc(O)cc1,inactive
6,COc1ccc(CCNC(=O)CN2C(=O)C(=O)N(C3CCCC3)C2=O)cc1OC,inactive
7,CN(C)Cc1csc(NC(=O)Nc2cccc(Cl)c2)n1,inactive
8,Cn1c(N2CCCC2)nc2c1c(=O)n(Cc1ccc(Cl)cc1)c(=O)n2C,inactive
9,COCCN(C(=O)CCC(=O)Nc1cc(C)on1)C(C(=O)NC(C)(C)C)c1ccccc1Cl (stereo not drawn),inactive
10,COc1ccc(Cc2ccccc2C(=O)O)cc1,inactive
11,COc1ccc(C(C[N+](=O)[O-])c2c(C)[nH]n(-c3ccccc3)c2=O)cc1 (stereo not drawn),inactive
12,O=C(NNS(=O)(=O)c1ccc(F)cc1F)c1csc(-c2cccnc2)n1,inactive
13,O=C(COc1ccccc1O)NCCN1CCOCC1,inactive
14,O=C(CCc1ccccc1)NCCCN1CCOCC1,inactive
15,Cc1nn2c3ccccc3n(CCN3CCCCC3)c2nc1=O,inactive
16,O=C(NCCN1CCCCC1)/C(=C/c1ccco1)NC(=O)c1ccccc1,inactive
17,O=C(NCCCN1CCCC1=O)Nc1ccc(Cl)cc1Cl,inactive
18,O=C(O)Cc1sc(NC2CCCCC2)nc1-c1ccc(Cl)cc1,inactive
19,Cn1c(=O)c2c(nc(CN3CCC(C(N)=O)CC3)n2Cc2ccccc2Cl)n(C)c1=O,inactive
20,Cc1ccc(-n2c(C)c(C)c3c(N)ncnc32)cc1,inactive
21,CC(=O)c1ccc(-n2c(-c3cc(-c4ccco4)[nH]n3)n[nH]c2=S)cc1,inactive
22,Cc1cc(=O)[nH]c(COc2ccccc2)n1,inactive
23,COC(=O)COc1ccc(S(=O)(=O)NCC2CCCO2)cc1Cl (stereo not drawn),inactive
24,Cc1ccc(Nc2nc(-c3ccc(O)c(O)c3)cs2)nc1,inactive
25,CCOC(=O)c1sc(NC(=O)COc2ccc3c(c2)OCO3)nc1C,inactive

row,Structure (SMILES),outcome
1,COc1ccccc1OCCOc1ccc(/C=C2\C(=N)N3N=C(S(C)(=O)=O)SC3=NC2=O)cc1,inactive
2,O=C(C=Cc1ccccc1)c1cc(Br)ccc1O,inactive
3,Cc1sc2ncnc(SCC(=O)Nc3ccc(CN4CCCC4)cc3)c2c1C,inactive
4,Nc1nc(O)c(Sc2ccccc2[N+](=O)[O-])c(=O)[nH]1,inactive
5,Nn1cnnc1N/N=C/c1ccc(Cl)c([N+](=O)[O-])c1,inactive
6,Cc1c(-c2ccc(/C=N/NC(=O)C(=O)Nc3ccccc3F)o2)cccc1[N+](=O)[O-],inactive
7,CC1CCC2C(C1)c1sc(=O)[nH]c1SC2(C)C (stereo not drawn),inactive
8,COc1ccc(-n2ncc3c(NCCCn4ccnc4)ncnc32)cc1,inactive
9,N#Cc1ccccc1OCC(=O)OCC(=O)N1CCN(C(=O)c2ccco2)CC1,inactive
10,CCCC(=O)Nc1cc(C)cn(Cc2c(F)cccc2Cl)c1=O,inactive
11,COc1ccc(-n2nnnc2SCC(=O)c2ccc3c(c2)OCCO3)cc1,inactive
12,COc1ccc(OCC(=O)NNc2c3ccccc3nc3ccccc23)cc1,inactive
13,CCOC(=O)N1CCN(C(=S)NCCOC)CC1,inactive
14,O=C(CC1(O)C(=O)Nc2cc(Cl)cc(Cl)c21)c1ccncc1 (stereo not drawn),inactive
15,CC1CCCN(S(=O)(=O)c2ccc(NC(=O)CN3CCN(C)CC3)cc2)C1 (stereo not drawn),inactive
16,Cc1cccc(NC(=S)N2CCN(c3ccccc3F)CC2)c1C,inactive
17,CC(C)c1ccc(S(=O)(=O)N2CCN(CC(=O)Nc3ccc(Cl)cc3F)CC2)cc1,inactive
18,Cc1ccc(C(=O)C2CCN(S(=O)(=O)c3ccc(C(=O)O)cc3)CC2)cc1,inactive
19,O=C(NCc1ccc(Cl)cc1)c1ccc(S(=O)(=O)N2CCCCC2)cc1,inactive
20,NS(=O)(=O)c1ccc(S(=O)(=O)N2CCN(C3CCCC3)CC2)cc1,inactive
21,O=C(c1ccc(S(=O)(=O)N2CCOCC2)cc1)N(c1cccc(Cl)c1)C1C=CS(=O)(=O)C1 (stereo not drawn),inactive
22,CCc1cc(OCCN2C(=O)NC(C)(C)C2=O)ccc1Cl,inactive
23,S=C1NCN(Cc2ccco2)CN1CCc1ccccc1,inactive
24,Cc1ncc(CO)c2c1Oc1nc(-c3ccccc3)nc(SCC(=O)N3CCOCC3)c1C2,inactive
25,CCOC(=O)C(CCCP(=O)(c1ccccc1)c1ccccc1)(NC(C)=O)C(=O)OCC,inactive

row,Structure (SMILES),outcome
1,O=C(Cn1cc(C(F)(F)F)ccc1=O)Nc1ccc2c(c1)OCCO2,inactive
2,Cc1ccc(Nc2nnc(SCC(=O)Nc3ccc(S(=O)(=O)N4CCOCC4)cc3)s2)cc1,inactive
3,CCN(CC)c1ccc(NC(=O)COC(=O)c2ccc3ccccc3n2)cc1,inactive
4,COC(=O)C(C)(C)NC(=O)c1cccs1,inactive
5,COc1ccc(OC)c(-c2csc(-c3cccs3)n2)c1,inactive
6,COc1ccc(NC(=O)CN2CCN(S(=O)(=O)N3CCCCCC3)CC2)cc1,inactive
7,CCOC(=O)c1ccc(S(=O)(=O)N2CCN(c3ccccn3)CC2)cc1,inactive
8,O=C(Nc1ccccc1)OCCCCOC(=O)Nc1ccccc1,inactive
9,CCc1nc2ccc(C)cc2c(C(=O)NC2CCCCC2C)c1C (stereo not drawn),inactive
10,O=C(O)c1ccccc1NS(=O)(=O)c1ccc2ccccc2c1,inactive
11,CCOc1ccccc1Nc1nnc(SCc2ccc(C(=O)OC)o2)s1,inactive
12,COCCNC(=O)c1ccc(CN2CCc3ccccc3C2)cc1,inactive
13,Cc1ccc(C(=O)Cn2cc([N+](=O)[O-])nc2C)cc1,inactive
14,CC(C)(C)C1CCC2(CC1)C(Nc1cccc(C(F)(F)F)c1)=NC(=S)N2CC#N (stereo not drawn),inactive
15,COc1ccc(CCC(=O)NCCOc2ccccc2Cl)cc1,inactive
16,CSc1nsc(SCC(=O)Nc2cccc(NC(C)=O)c2)n1,inactive
17,Cc1cccnc1NC(=O)c1ccc(S(=O)(=O)N2CC(C)OC(C)C2)cc1 (stereo not drawn),inactive
18,O=C1CCCC(O)=C1N=Nc1cccc(C(=O)O)c1,inactive
19,O=C(NNC(=O)c1cccs1)c1ccc(Cl)c([N+](=O)[O-])c1,inactive
20,COc1ccccc1C(=O)NNC(=O)Cc1ccccc1,inactive
21,CC(C)CC(=O)N1CCC(O)(CS(=O)(=O)Cc2ccccc2Cl)CC1,inactive
22,O=C(CC(=O)NCCc1ccccc1)NCCc1ccccc1,inactive
23,O=C(CNC(=O)c1ccco1)NCC(=O)OCc1ccccc1Cl,inactive
